Test results from PubChem BioAssay (EPA / NIEHS).
“And” between values parts separate entries of the source, which are not always exact repeats. Identical values can stand only once. A structure can be active in one record and inactive in another. The source made the active and inactive calls. Rule for the calls: active = hit-call score of the fitted dose curve at least 0.9, where 1 is the maximum; inactive = score below 0.9.

What follows are compounds tested on Plasminogen activator inhibitor-1 (PAI1), SERPINE1 (gene 5054) (assay: BSK_MyoF_PAI1: BioMAP Diversity Plus: MyoF Assay for Plasminogen activator inhibitor-1 (PAI1) Biomarker Activity (AID 2284256;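 for outcome: PAI-1 protein level measured by ELISA in fibroblast cultures; PAI-1 read 24 h after compound addition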)). Details: primary human lung fibroblasts.
In short: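 Primary human lung fibroblasts are dosed and incubated 24 h. PAI-1 is then measured by ELISA, while parallel cultures undergo SRB staining for overt cytotoxicity. Increases over DMSO define activity.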

| Compound | outcome | AC50 |
| --- | --- | --- |
| O=C(O)C(F)(F)C(F)(F)C(F)(F)C(F)(F)C(F)(F)C(F)(F)C(F)(F)C(F)(F)C(F)(F)C(F)(F)C(F)(F)C(F)(F)F | inactive | – |
| FC1CC(F)(F)C(F)(F)C1(F)F (stereo unspecified) | inactive | – |
| O=C(O)C(F)(F)C(F)(F)C(F)F | inactive | – |
| O=C(O)C(F)(F)C(F)(F)OC(F)(F)F | inactive | – |
| O=C(O)C(F)(F)C(F)(F)C(F)(F)C(F)(F)C(F)(F)C(F)(F)C(F)(F)C(F)(F)C(F)(F)C(F)F | inactive | 23.6 µM (active) |
| OCCCC(F)(F)C(F)(F)C(F)(F)C(F)(F)C(F)(F)C(F)(F)C(F)(F)F | – | 51.2 µM (active) and 52.2 µM (active) |
| NC(=O)C(F)(F)C(F)(F)C(F)(F)C(F)(F)F | inactive | – |
| Cc1ccc(S(=O)(=O)OCC(F)(F)C(F)(F)C(F)(F)C(F)(F)C(F)(F)C(F)F)cc1 | inactive | – |
| FC(F)(F)C(F)(F)C(F)(F)N(C(F)(F)C(F)(F)C(F)(F)F)C(F)(F)C(F)(F)C(F)(F)F | inactive | – |
| FC(F)(F)C(F)(F)C(F)(F)C(F)(F)C(F)(F)C(F)(F)C(F)(F)I | inactive | – |
| O=C(O)C(F)(F)C(F)(F)C(F)(F)C(F)(F)C(F)(F)C(F)(F)C(F)(F)C(F)(F)C(F)(F)C(F)(F)C(F)(F)C(F)(F)C(F)(F)F | inactive | – |
| CCO[Si](CCC(F)(F)C(F)(F)C(F)(F)C(F)(F)C(F)(F)C(F)(F)F)(OCC)OCC | inactive | – |
| OCC(F)(F)C(F)(F)C(F)(F)C(F)F | inactive | – |
| OCCCC(F)(F)C(F)(F)C(F)(F)F | inactive | – |
| FC(F)(Br)C(F)(F)C(F)(F)C(F)(F)C(F)(F)C(F)(F)Br | inactive | – |
